Hits are enriched below; roughly 4% of the tested compounds scored in any of these assays.
RecA intein inh: inhibitors of M. tuberculosis RecA intein splicing | AID 2221 | cell-free RecA intein splicing, fluorescence | inhibition, % (no concentration beside the values) | 0.75% of 290,000 active; in the data active means inhibition above about 30%; inconclusive means no clear call, values can overlap the other calls;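 further: 0% = vehicle wells and 100% = reference inhibitor control wells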
Mtb UGM inh: blocks M. tuberculosis UGM enzyme; P9WIQ1; purified UGM, fluorescence polarization probe displacement; inhibition, % at 10 µM; 0.06% of 320,000 active; AID 504406; in the data active means inhibition above about 10%, passing the limit was not always enough; inconclusive means no clear call, values can overlap the other calls
Target sequence (P9WIQ1 whole entry, looked up): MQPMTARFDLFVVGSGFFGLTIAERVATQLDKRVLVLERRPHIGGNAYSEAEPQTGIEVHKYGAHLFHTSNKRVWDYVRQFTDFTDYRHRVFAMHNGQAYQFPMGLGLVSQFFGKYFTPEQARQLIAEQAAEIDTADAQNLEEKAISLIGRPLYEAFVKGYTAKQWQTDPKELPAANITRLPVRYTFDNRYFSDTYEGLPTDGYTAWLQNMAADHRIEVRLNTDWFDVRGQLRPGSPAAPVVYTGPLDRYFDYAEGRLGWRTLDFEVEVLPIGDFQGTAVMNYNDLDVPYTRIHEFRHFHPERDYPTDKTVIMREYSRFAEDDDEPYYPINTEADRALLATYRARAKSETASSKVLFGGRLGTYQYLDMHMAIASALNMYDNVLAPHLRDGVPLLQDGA
GDH-TPI counter: GDH-TPI coupled enzyme inhibition counter-screen. GDH-TPI coupled enzyme counterscreen, NADH absorbance. AID 588335. inhibition, % at 4.8 µM. 1.2% of 360,000 active; in the data active means inhibition above about 30%;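 further: 0% = DMSO wells and 100% = wells lacking the enzyme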
Mtb bLac sens: beta-lactam sensitization of Mtb H37Rv. M. tuberculosis H37Rv growth with meropenem, percent inhibition. inhibition, % at 25 µM. 0.27% of 330,000 active. AID 434955; call rule not given here;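 further: growth measured after seven days incubation then overnight dye step; 0% = bacteria only wells and 100% = bacteria with antibiotic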
Rv3671c inh: inhibitors of M. tuberculosis serine protease Rv3671c | inhibition, % at 5.96 µM | 0.048% of 320,000 active; in the data active means inhibition above about 38%;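 further: extracellular domain of Rv3671c used as enzyme; 0% = enzyme with DMSO and 100% = no enzyme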
Mtb FBA inh: inhibitors of M. tuberculosis fructose-bisphosphate aldolase | purified M. tuberculosis FBA, fluorescence read-out | inhibition, % at 1 µM | 2.3% of 360,000 active | AID 588726; in the data active means inhibition above about 27%;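 further: 0% = vehicle and 100% = reference inhibitor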
Numbers without * were called inactive; i = inactive; u = inconclusive; x = no result given; + = active, no number.

SMILES	RecA intein inh	Mtb UGM inh	GDH-TPI counter	Mtb bLac sens	Rv3671c inh	Mtb FBA inh
CC1=NN(c2cccc([N+](=O)[O-])c2)C(=O)C1	84.1*	0.2	9.2	-0.3	-22.9	-3.4
COC(=O)C1=CN(Cc2ccccc2)C=C(C(=O)OC)C1c1cc(F)ccc1F	-184.1	1.3	8.0	3.5	5.5	121.7*
CC1CC(C)(C)N2C(=O)C(=C(C#N)C#N)c3cccc1c32 (stereo not given)	27.9	-2.0	-0.5	0.2	1.4	4.5
COc1ccc(C)cc1NC(=O)CN(C)S(=O)(=O)c1ccc2c(c1)CC(C)N2C(C)=O (stereo not given)	-2.8	2.2	-3.5	4.0	1.2	-2.8
CCCc1ccc(S(=O)(=O)N2CCN(C(=O)CN3C(=O)NC(C)(C4CC4)C3=O)CC2)cc1 (stereo not given)	x	x	1.8	x	x	1.4
COC(=O)c1ccc(NC2=C(Cl)C(=O)OC2OC(=O)c2ccccc2)cc1 (stereo not given)	30.4*	2.7	2.2	76.0	-9.0	-0.3
CCN(CCC#N)c1ccc(/C=N/Nc2nc(C)cc(=O)[nH]2)c(C)c1	-3.8	-0.5	45.2*	-3.0	9.8	8.4
COC(=O)CSc1nc2cc(OC)ccc2cc1C#N	4.6	-0.8	7.3	49.3	-3.8	7.6
Cc1ccc(CN2CC(C(=O)Nc3cc(C)ccn3)CC2=O)cc1 (stereo not given)	-1.6	-2.6	-7.4	-6.9	-2.0	0.7
Cc1ccc(C(=O)N/N=C\C=C\c2ccc(Br)cc2)cn1	-2.1	0.0	35.3*	9.7	-17.8	-2.8
CCC(=O)c1ccc(OC(=O)c2cccs2)cc1	31.9*	1.5	6.4	51.3	0.4	-0.7
Nc1cc(Cl)nc(N/N=C/c2ccccc2[N+](=O)[O-])n1	-2.3	1.2	6.6	2.6	1.8	0.8
Cc1cc(NC(=O)C(C)SCC(=O)OCc2ccc(Cl)cc2Cl)no1 (stereo not given)	x	0.6	8.1	6.2	-3.5	3.4
CCc1ccc2[nH]c(=O)c(C(c3nnnn3CC3CCCO3)N3CCCc4ccccc43)cc2c1 (stereo not given)	7.1	-1.7	1.6	4.8	3.4	0.6
c1ccc(Cn2c(-c3cccs3)nc3nc4ccccc4nc32)cc1	-8.1	x	x	x	x	x
Cc1cccc(C)c1NC(=O)COC(=O)COc1ccc2c(C)cc(=O)oc2c1	-0.4	2.9	13.3	-8.6	-1.4	23.7
c1ccc2c(c1)ncc1cccn12	0.1	0.3	16.7	-0.2	1.5	+
CC1(C)Cc2c(c(N3CCOCC3)nc3sc4c(NCCN)ncnc4c23)CO1	x	x	46.8*	x	x	12.4
CCc1c(C)sc(NC(=O)c2cc(-c3ccc(OC)c(OC)c3)on2)c1C#N	x	0.1	-0.6	0.3	-4.3	-2.0
CN(C)c1ccc(/C=C/CNC[C@H]2O[C@@H](n3ccc(N)nc3=O)[C@H](O)[C@@H]2O)cc1	x	x	3.3	x	x	-1.3
CNc1nc(Oc2cccc(NC(C)=O)c2)c2sccc2n1	x	x	18.1	x	x	16.9
CC(=O)Oc1ccc(C2=Cc3ccc(OC(C)=O)cc3OC2C)cc1 (stereo not given)	x	x	19.8	x	x	4.2
COc1ccc(C2CC(c3cccc(C(F)(F)F)c3)=NN2c2ccc(S(N)(=O)=O)cc2)cc1 (stereo not given)	x	x	4.2	x	x	+
O=C(Nc1cccc(-c2nc3ccccc3[nH]2)c1)c1ccco1	-8.9	-1.9	8.2	15.7	-47.0	4.2
COc1cc2oc3ccccc3c(=O)c2cc1OC	-1.8	1.4	21.6	-14.5	7.1	+
SMILES	RecA intein inh	Mtb UGM inh	GDH-TPI counter	Mtb bLac sens	Rv3671c inh	Mtb FBA inh
COCCCNC(=O)CSc1nc2ccccc2c(=O)n1CCc1ccc(S(N)(=O)=O)cc1	0.1	-1.6	-0.3	0.2	-0.8	32.0*
O=C(O)COc1c(-c2ccccc2)oc2ccccc2c1=O	-4.3	-1.4	9.6	10.3	3.2	1.8
COCCNC(=O)/C(C#N)=C1\N=C(NC(=O)c2ccco2)c2ccccc21	x	x	45.1*	x	x	3.2
Cc1ccc(N(Cc2ccccc2)C(=O)c2cc(S(=O)(=O)N3CCOCC3)ccc2F)cc1	x	1.4	10.1	5.9	-2.1	-0.2
COc1cc(/C=N/NC(N)=S)ccc1OCC(=O)N1CCOCC1	-7.1	x	31.5*	30.7	-7.5	0.5
CCN(CC)CCNc1ncnc2c1sc1nc(N3CCOCC3)c3c(c12)CC(C)(C)SC3	x	0.3	33.7*	7.1	0.0	7.1
O[C@@H]1C[C@H](c2ccc(Cl)cc2)N(Cc2cccs2)C[C@H]1n1cc(C2CC2)nn1	x	x	1.0	x	x	-0.3
CCN(CC)S(=O)(=O)c1ccc(N/N=C(\C)c2cccnc2)nc1	-0.1	1.2	35.0*	-3.4	7.8	0.8
CCOC(=O)C1(NC(=O)C2(N3C(=O)c4ccccc4C3=O)CCCC2)CCCC1	x	x	9.4	x	x	3.0
O=c1[nH]nc(Sc2ncnc3sccc23)n1CCc1ccccc1	31.4*	1.3	-4.1	0.9	0.5	-0.4
CCCC(=O)Nc1nc2ccc(C(=O)OCC)cc2s1	-2.2	-0.6	-3.8	-4.0	4.4	1.6
Cc1c2c(n3c(nc4ccccc43)c1C#N)N(CCN1CCOCC1)CC2	-205.5	1.7	9.8	14.2	-0.8	+
CNC(=O)C1CC(=O)N/C(=N/N=C(\C)c2cccs2)S1 (stereo not given)	0.4	-0.4	37.3*	-9.6	3.8	-5.0
Cc1ccn(-c2ccc(NC(=O)c3cccs3)cc2)n1	-1.4	0.5	0.4	-2.3	5.8	-3.4
CCc1ccc(Nc2ncc3c(n2)CC(c2ccc(OC)cc2)CC3=O)cc1 (stereo not given)	-1.2	1.4	13.8	29.3	-0.6	3.1
CCc1nc2c(OCc3ccccc3C)cccn2c1N(C)C(=O)c1ccc(C)cc1	x	x	4.9	x	x	-0.5
O=C(NCc1cccnc1)c1ccc(=O)oc1	1.2	-1.1	43.4*	6.4	5.0	-0.7
Cc1cccc(N2C(=O)NC(=O)/C(=C/c3cc4c(cc3[N+](=O)[O-])OCO4)C2=O)c1	-20.8	11.2*	4.9	12.9	6.0	12.7
CC(=O)Oc1ccc(C(=O)Nc2cccc(C(=O)c3cccc(NC(=O)c4ccc(OC(C)=O)cc4)c3)c2)cc1	3.8	-0.6	6.2	98.0	-51.2	0.2
Cc1ccc(-c2c(C#N)c(N)n(-c3ccccc3)c(=O)c2C#N)cc1	-2.1	-0.8	40.3*	-6.6	8.9	4.5
Cc1ccc2nc(-c3ccc(NC(=O)c4ccco4)cc3)[nH]c2c1	0.2	-0.5	54.3*	u	-21.7	1.0
CC(=O)c1sc(Nc2ccccn2)nc1C	0.8	-1.4	47.0*	-5.6	-4.4	2.1
O=C1NC(=O)N(c2cccc(F)c2)C(=O)/C1=C/c1ccc(N2CCOCC2)cc1	-1.0	-1.5	11.5	-12.4	-0.3	-2.2
NS(=O)(=O)c1ccc(-c2ccc(C=O)o2)cc1	4.3	0.3	34.1*	2.5	0.7	5.5
CN1CCN(C2=C(Cl)C(=O)N(CCc3ccccc3)C2=O)CC1	2.5	-0.6	0.0	8.4	-1.6	-0.8
